This is a sample that favours compounds with a hit; in the whole collection about 19% have one here.
ASM inhibitor = Inhibitors of Secretory Acid Sphingomyelinase (S-ASM): qHTS. Sphingomyelin phosphodiesterase (Homo sapiens), P17405. placental ASM, HMU-PC fluorogenic substrate, 60 min. Potency, µM (titrated, usually from 57.5 µM), most hits filed as inhibitors. 340,000 compounds, 0.006% hits. AID 504937, 2011
Target sequence (P17405 47-631 limits assumed): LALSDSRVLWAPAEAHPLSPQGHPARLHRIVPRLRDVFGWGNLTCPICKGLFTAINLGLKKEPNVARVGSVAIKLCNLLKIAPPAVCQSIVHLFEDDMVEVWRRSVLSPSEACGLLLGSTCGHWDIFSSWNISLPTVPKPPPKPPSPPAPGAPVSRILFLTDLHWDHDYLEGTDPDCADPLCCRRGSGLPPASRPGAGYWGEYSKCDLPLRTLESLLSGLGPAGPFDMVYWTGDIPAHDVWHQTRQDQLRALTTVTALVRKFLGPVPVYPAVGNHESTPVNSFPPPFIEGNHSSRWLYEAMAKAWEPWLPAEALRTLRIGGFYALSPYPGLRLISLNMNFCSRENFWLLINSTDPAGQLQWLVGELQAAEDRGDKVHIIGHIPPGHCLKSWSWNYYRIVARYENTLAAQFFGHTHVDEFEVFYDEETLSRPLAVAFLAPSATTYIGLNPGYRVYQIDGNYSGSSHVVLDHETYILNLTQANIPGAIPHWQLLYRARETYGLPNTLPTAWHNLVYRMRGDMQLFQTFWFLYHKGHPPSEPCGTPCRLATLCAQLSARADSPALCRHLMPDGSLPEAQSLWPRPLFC
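HMU-PC0 cleavage (9 uM final) by human placental ASM, 60 min at 37 °C following 10 min compound exposure at RT; stopped at pH 10, fluorescence Ex 386/Em 447 nm.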
TDP1 cell CPT = qHTS for Inhibitors of human tyrosyl-DNA phosphodiesterase 1 (TDP1): qHTS in cells in presence of CPT | 420,000 compounds, 12% hits | Potency, µM (top dose mostly 46.2 µM), most hits filed as inhibitors | AID 686979, 2013 | chicken DT40 Tdp1-/-;hTDP1 cells + 20 nM CPT, ATP luminescence, 48 h; also: nearly all actives have a fitted effect of over 55% in size
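Cell growth measured by CellTiter-Glo luminescence after a minimum 48 h, 37 C compound exposure with 20 nM CPT in Tdp1-knockout DT40 cells stably expressing hTDP1, seeded 400/well; qHTS titration format.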
IL1B secr inh = qHTS for Inhibitors of Inflammasome Signaling: IL-1-beta AlphaLISA Primary Screen. 360,000 compounds, 4.7% hits. activity change, % at 57.5 µM. THP-1 LPS/ATP IL-1B secretion, AlphaLISA, 16 h; stronger effect = lower value; in the data active = activity change below about -50%; inconclusive = mostly about -30% to -49%
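THP-1 cells pretreated 1 hr with compounds (up to 57.5 uM final), then stimulated with LPS (250 ng/mL final) plus ATP (1.25 mM final); secreted IL-1B measured by AlphaLISA after 16 hr, decreased signal indicating inhibition.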
DT40 TDP1 no CPT = qHTS for Inhibitors of human tyrosyl-DNA phosphodiesterase 1 (TDP1): qHTS in cells in absence of CPT | DT40 Tdp1-/- hTDP1 cells, no CPT, ATP luminescence, 48 h | Potency, µM (titrated, usually from 46.2 µM), usual class: inhibitors | 420,000 compounds, 15% hits | AID 686978, 2013; also: nearly all actives have a fitted effect of over 55% in size
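Growth kinetics read by CellTiter-Glo luminescence after ≥48 hr at 37 °C. Cells: DT40 Tdp1-/- stably carrying human TDP1, 400 per well, compound exposure in the absence of CPT (DMSO vehicle).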
HepG2 tox = qHTS for Inhibitors of TGF-b: Cytotox Counterscreen. 410,000 compounds, 0.76% hits. AID 588856, 2011. Potency, µM (top dose mostly 46.1 µM), actives largely listed as cytotoxic. HepG2 CAGA-GFP viability, ATP luminescence, 18 h
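HepG2 CAGA-GFP cells (1000/well, DMEM with 1% FBS) received compound, then TGF-beta at 500 pg/mL final, and were incubated 18 hours at 37 degrees C. Viability was read by CellTiter-Glo luminescence. Media-only wells were set as complete cell-killing and DMSO as no toxicity.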
TGFb SMAD3 inh = qHTS for Inhibitors of TGF-b; 410,000 compounds, 1.2% hits; AID 588855, 2011; Potency, µM (titrated, usually from 46.1 µM), usual class: inhibitors; HepG2 CAGA-GFP TGF-b/SMAD3 reporter, GFP fluorescence, 18 h; TGF-beta stimulated, 500 pg/mL final; also: nearly all actives have a fitted effect of over 65% in size
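HEPG2 CAGA-GFP, 1000 cells/well; 2 h settle, 37 C; cpd via pin tool; TGF-b 500 pg/mL final; 18 h, 37 C; GFP imaging ex488/em500-530; %Activity normalised to -TGF-b and +DMSO controls; CRC fit, curve class.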
A number is an active result; 0 = inactive; ? = inconclusive; - = no result given. Unless noted, calls follow the shape of the dose curve; as a rule, active = well fitted curve in the direction sought with a large enough effect; inconclusive = small, poorly fitted or top-dose-only effect, or another doubt; inactive = no such curve, though single readings can be large; an effect the other way counts as inactive or inconclusive.

SMILES	ASM inhibitor	TDP1 cell CPT	IL1B secr inh	DT40 TDP1 no CPT	HepG2 tox	TGFb SMAD3 inh
CC(C)CN(CCNC(=O)c1cc(-c2ccc(Cl)s2)nc2ccccc12)CC(C)C	-	0	-	0	0	0
CC(=O)c1c(N2CCN(c3ccccc3)CC2)nc(=S)n(-c2ccccc2)c1C	0	23µM	-65	21µM	0	0
CN(C)c1nc(-c2ccccc2)ncc1S(=O)(=O)c1ccccc1	0	0	0	?	0	0
CC[C@H](C)Cc1cn([C@@H](CCCN=C(NC(=O)OC(C)(C)C)NC(=O)OC(C)(C)C)C(=O)NCCCCCCCCCCC(=O)N2CCN(C(=O)OC(C)(C)C)CC2)nn1	0	9.2µM	0	7.31µM	0	?
CC1CCC(NS(=O)(=O)c2ccc(N3CCCC3=O)cc2)CC1 (stereo unspecified)	0	?	0	?	0	0
CC#CCN1C=C(C(=O)OCC)C(C)N(Cc2ccc(Br)cc2)S1(=O)=O (stereo unspecified)	0	18µM	0	23µM	0	?
CCOC(=O)C1CCN(C(=O)c2cccc(S(=O)(=O)N3CCCc4ccccc43)c2)CC1	0	?	0	23µM	0	0
CCOC(=O)C1(Cc2cccc(OC)c2)CCN(Cc2cc(OC)ccc2OC)CC1	0	?	-67	16µM	0	?
O=C(NCc1ccc(F)cc1)C1CCN(C(=O)c2ccc(-n3ccc4ccccc43)s2)CC1	-	16µM	-	15µM	0	?
N#CCCN1CCN(CCC#N)CC1	0	0	0	0	0	0
COc1cc(C2C(Oc3ccccc3C)C(=O)N2Cc2ccc(F)cc2)cc(OC)c1OC (stereo unspecified)	0	0	0	?	0	0
COC(=O)C1C2CC3c4[nH]c5cc(OC)ccc5c4CCN3CC2CC(OC2CCCCO2)C1OC (stereo unspecified)	-	?	0	?	0	0
COc1ccc(OCc2cc(C(=O)NCCN3CCCc4ccccc43)no2)c(Cl)c1	0	15µM	0	18µM	0	?
CCc1cccc(CC)c1NC(=S)Nc1cccc(Cl)c1Cl	0	18µM	0	?	18µM	?
COc1ccc(NS(=O)(=O)c2cccc(C(=O)NNC(=O)CN3C(=O)NC(C)(C)C3=O)c2)cc1	-	0	0	0	0	0
O=C(Cc1ccccc1)n1nc(-c2ccco2)nc1SCc1ccccc1	0	?	?	?	0	0
O=C(COC(=O)/C=C/c1ccc(Cl)c(Cl)c1)NC1CCCC1	0	0	0	0	0	0
O=C1CCC(C(=O)N2CCCCO2)CN1Cc1ccc(Cl)cc1 (stereo unspecified)	0	0	0	0	0	0
Cc1cc(O)c(-c2cc(O)c(C)cc2O)cc1O	0	5.2µM	-99	3.3µM	22µM	?
CCOC(=O)C1CCCN(/C=C2\SC(=S)N(CC)C2=O)C1 (stereo unspecified)	0	0	0	?	0	0
CC1CCN(CC(O)COC2CCC(C(C)(C)C)CC2)CC1 (stereo unspecified)	0	23µM	?	18µM	0	0
CCOC(=O)C1=CN(CC)S(=O)(=O)NC1CCc1ccccc1 (stereo unspecified)	0	0	0	0	0	0
CN1CCN(C(=O)CCCN2C(=O)/C(=C/c3cccc(Br)c3)SC2=S)CC1	0	0	-100.1	?	0	?
COc1ccc([C@H]2C[C@H](O)[C@@H](n3cc(C4CC4)nn3)CN2Cc2cccs2)cc1	-	?	0	12µM	0	0
O=C(Nc1nnc(S(=O)(=O)N2CCc3ccccc32)s1)c1ccccc1	-	?	-	?	0	?
SMILES	ASM inhibitor	TDP1 cell CPT	IL1B secr inh	DT40 TDP1 no CPT	HepG2 tox	TGFb SMAD3 inh
Cc1oc(-c2ccc(C(=O)NCc3ccccc3)cc2)nc1CN1CCc2ccccc21	-	?	-	21µM	0	?
Cc1cc(C)cc(NC2=C(N)C(=O)c3ccccc3C2=O)c1	0	?	0	0	0	0
Cc1nn(-c2ccccc2)nc1C(=O)c1c(C)[nH]n(-c2ccccc2)c1=O	0	5.17µM	0	3.66µM	0	?
O=C1CN(CCN2CC(=O)NC(=O)C2)CC(=O)N1	-	7.94µM	-	7.08µM	0	0
O=C1c2ccccc2C(=O)C1c1nccc2ccccc12	0	10.3µM	0	11.6µM	0	0
CC(=O)Nc1ccc(SCC(Cc2ccccc2)N2CCN(CCc3ccccc3)CCC2=O)cc1 (stereo unspecified)	-	-	-	-	0	?
C=CC(COCc1ccccc1)N(C(=O)OC(C)(C)C)S(=O)(=O)c1ccccc1Br (stereo unspecified)	0	?	0	16.4µM	0	0
O=C(Nc1ccc([N+](=O)[O-])cc1)OC1CCS(=O)(=O)C1 (stereo unspecified)	-	0	0	0	-	-
Cc1cccc(-n2c(C)cc(/C=C3/C(=N)N4C(c5ccccc5)=CSC4=NC3=O)c2C)c1	0	?	0	21µM	0	0
CCOc1ccc(C(=O)c2cn(CC(=O)Nc3cc(OC)cc(OC)c3)c3ccc(F)cc3c2=O)cc1	-	?	-	21µM	0	0
C[C@H]1CN([C@@H](C)CO)S(=O)(=O)c2ccc(Br)cc2O[C@@H]1CN(C)S(=O)(=O)c1ccccc1	-	?	0	?	0	0
CCNC(=O)C1CCCN(C(=O)c2c(-c3ccccc3)noc2C)CC1 (stereo unspecified)	-	0	0	0	0	0
C=C1CCN([C@H](C(=O)OCc2cccc(C)c2)C(C)C)S(=O)(=O)c2ccccc21	0	?	0	15µM	0	0
CCc1cccc(CC)c1-n1nnc2c(sc3nc(C)cc(C)c32)c1=O	-	?	-	?	0	0
Cc1nc2c(C(=O)NCCc3ccc(Cl)cc3)c[nH]n2c(=O)c1Cc1ccc(Cl)cc1	-	0	-	?	11µM	?
CCCc1n(CC(O)COCc2ccccc2)c2ccccc2[n+]1C (stereo unspecified)	0	23.1µM	0	23.1µM	0	0
Cc1noc(C)c1COc1cccc(C(=O)N(C)Cc2nc3ccccc3c(=O)[nH]2)c1	0	0	0	0	0	0
C/C(=N\O)c1ccc(OCC(=O)N2CCCCC2)cc1	-	0	-	0	-	-
CCCOC(=O)c1c(NC(=O)C2c3ccccc3Oc3ccccc32)sc2c1CCCC2	-	?	-	?	0	0
Cc1cccc(CCNC(=O)c2sc3nc4n(c(=O)c3c2C)CCCC4)c1	-	18.4µM	-	?	0	0
Cc1ccc(-c2nc3cc(C(C)C)ccc3o2)cc1NC(=O)c1cc2ccccc2o1	-	?	-	?	0	0
Cc1ccc(C)c(OCC(O)CN2CCC(C)CC2)c1C (stereo unspecified)	0	?	0	21µM	0	0
